Read-out in experiment [1]: Thyroid Hormone Responsive (THRSP), THRSP (gene 7069)
Nature of the experiment: LTEA_HepaRG_THRSP: Life Technologies and Expression Analysis (LTEA) Assay for Thyroid Hormone Responsive (THRSP) using HepaRG (AID 2283536; active = hit-call score of the fitted dose curve at least 0.9, where 1 is the maximum; inactive = score below 0.9). The conditions noted are these: mRNA level, 48 h; actives raise or lower the signal. The procedure, abridged:
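mRNA induction or loss relative to 0.5% DMSO vehicle was fitted bidirectionally across an eight-point curve whose highest exposure was 100 uM. Human HepaRG liver cells received chemicals in duplicate over 48 h before RNA extraction.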

Read-out in experiment [2]: Cellular tumor antigen p53 (Homo sapiens) (UniProt P04637)
Briefly: LTEA_HepaRG_TP53: Life Technologies and Expression Analysis (LTEA) Assay for Tumor Protein P53 (TP53) using HepaRG (AID 2283537; active = hit-call score of the fitted dose curve at least 0.9, where 1 is the maximum; inactive = score below 0.9). Particulars: mRNA level, 48 h; actives raise or lower the signal. The procedure, abridged:
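HepaRG, 48 h exposure, top 100 uM, half-log 8-point, 0.5% DMSO vehicle, duplicates. Read: TP53 mRNA by TaqMan qRT-PCR, normalised to ACTB/GAPDH/POLR2A; bidirectional fit vs DMSO.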

Read-out in experiment [3]: UDP glucuronosyltransferase (UGT1A1), UGT1A1 (gene 54658)
Briefly: LTEA_HepaRG_UGT1A1: Life Technologies and Expression Analysis (LTEA) Assay for UDP glucuronosyltransferase (UGT1A1) using HepaRG (AID 2283538; active = hit-call score of the fitted dose curve at least 0.9, where 1 is the maximum; inactive = score below 0.9). Particulars: mRNA level, 48 h; actives raise or lower the signal. The gist of the method:
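Differentiated human HepaRG cells in serum-free induction medium were exposed in duplicate for 48 h to eight half-log concentrations up to 100 uM in 0.5% DMSO. UGT1A1 mRNA was quantified by TaqMan qRT-PCR, normalized to ACTB, GAPDH and POLR2A, and fitted bidirectionally against DMSO.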

Read-out in experiment [4]: UDP glucuronosyltransferase (UGT1A6), UGT1A6 (gene 54578)
Nature of the experiment: LTEA_HepaRG_UGT1A6: Life Technologies and Expression Analysis (LTEA) Assay for UDP glucuronosyltransferase (UGT1A6) using HepaRG (AID 2283539; active = hit-call score of the fitted dose curve at least 0.9, where 1 is the maximum; inactive = score below 0.9). The conditions noted are these: mRNA level, 48 h; actives raise or lower the signal. The procedure, abridged:
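Expression was quantified by TaqMan qRT-PCR on Fluidigm arrays with ACTB/GAPDH/POLR2A normalization and bidirectional fitting against 0.5% DMSO. HepaRG cells (~100,000/well) were treated in duplicate for 48 h at eight half-log concentrations up to 100 uM in serum-free induction medium.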

The nature of experiment [5]: LTEA_HepaRG_LDH_cytotoxicity: Cytotoxicity Assessment in the Life Technologies and Expression Analysis (LTEA) Assay (AID 2283563).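 For AC50: LDH activity released into spent culture medium as a marker of cell death.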 The procedure, abridged: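 LDH release into culture medium read after 48 h chemical treatment of HepaRG cells. Duplicate wells, eight-point half-log series topping at 100 uM, 0.5% DMSO vehicle and baseline.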
The target in experiment [6] is Cellular tumor antigen p53 (Homo sapiens) (UniProt P04637). Briefly: TOX21_p53_BLA_p2_ratio: Tox21 HCT-116 p53 Agonism Beta-lactamase Assay, Ratio, Phase 2 (AID 2283592). The gist of the method: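 Gain-of-signal p53 agonism was scored from the beta-lactamase FRET ratio (460/530 nm, 405 nm excitation) in HCT116 cells treated 16 h at 37C, 5% CO2, with DMSO serving as negative control and baseline.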
Sequence of Cellular tumor antigen p53 (Homo sapiens) (P04637 whole entry, looked up): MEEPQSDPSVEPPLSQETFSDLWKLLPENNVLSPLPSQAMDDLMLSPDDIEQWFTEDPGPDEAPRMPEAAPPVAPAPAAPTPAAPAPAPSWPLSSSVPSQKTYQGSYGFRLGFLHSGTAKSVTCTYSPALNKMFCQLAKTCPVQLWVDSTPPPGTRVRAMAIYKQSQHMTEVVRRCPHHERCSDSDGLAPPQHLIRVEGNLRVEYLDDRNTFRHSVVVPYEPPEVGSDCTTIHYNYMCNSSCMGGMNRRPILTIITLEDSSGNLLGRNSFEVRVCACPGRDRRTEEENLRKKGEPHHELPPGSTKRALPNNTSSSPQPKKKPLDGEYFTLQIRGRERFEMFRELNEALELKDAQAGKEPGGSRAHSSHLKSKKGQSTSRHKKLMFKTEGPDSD

Experiment [7] is described as follows: TOX21_p53_BLA_p2_viability: Viability Assessment in the Tox21 HCT-116 p53 Agonism Beta-lactamase Assay, Phase 2 (AID 2283591).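 Note: compound exposure lasted 16 h at 37 °C; actives lower the ATP signal meaning cytotoxicity.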 The procedure, abridged:
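Cytotoxicity readout: CellTiter-Glo ATP luminescence, 30 min at room temperature, after the beta-lactamase read. Cells were HCT116 exposed 16 h at 37C to compounds pin-transferred at 217-fold dilution from DMSO stocks.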

The nature of experiment [8]: TOX21_p53_BLA_p3_viability: Viability Assessment in the Tox21 HCT-116 p53 Agonism Beta-lactamase Assay, Phase 3 (AID 2283593).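 Note: cells exposed to compound for 16 h before reading.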 The procedure, abridged: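 Cellular ATP was quantified by CellTiter-Glo luminescence, read after 30 min at room temperature. Beforehand, HCT116 cells (4000/well) received compound 5 h post-seeding, 217-fold diluted from DMSO, then incubated 16 h at 37C.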

Read-out in experiment [9]: X-box binding protein 1 (XBP1), XBP1 (gene 7494)
Briefly: LTEA_HepaRG_XBP1: Life Technologies and Expression Analysis (LTEA) Assay for X-box binding protein 1 (XBP1) using HepaRG (AID 2283540; active = hit-call score of the fitted dose curve at least 0.9, where 1 is the maximum; inactive = score below 0.9). The conditions noted are these: mRNA level, 48 h; actives raise or lower the signal. The procedure, abridged: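 XBP1 transcript by qRT-PCR (housekeeping-normalized: ACTB, GAPDH, POLR2A) after 48 h chemical treatment of HepaRG cells, 8-point half-log series topping at 100 uM, vehicle 0.5% DMSO. Gain and loss of signal fitted relative to DMSO.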

Experiment [10] is described as follows: ATG_XTT_Cytotoxicity: Cytotoxicity Assessment in the Attagene TRANS-FACTORIAL HepG2 Assay (AID 2283584). The procedure, abridged: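 Viability endpoint from XTT after 24 h chemical exposure of reporter-transfected human HepG2 liver cells; signal loss fitted relative to DMSO negative control.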

“And” between values parts separate entries of the source, which are not always exact repeats. Equal values may be shown once. Inconclusive results are not listed. Some compounds were tested as several samples or in several runs, with calls that do not always agree. The source made the active and inactive calls. Rule for the calls, unless noted: active = hit-call score of the fitted dose curve at least 0.9, where 1 is the maximum; inconclusive = response in the unintended direction; inactive = score below 0.9.

With `Cc1cc2c3c(c1)C(c1ccccc1)=N[C@@H](NC(=O)c1ccncc1)C(=O)N3CC2`, the AC50 is 22.7 µM (active) in experiment [1], 50 µM (active) in experiment [2] and 4.99 µM (active) in experiment [3]. Besides, the compound was classed as inactive in experiment [4], in experiment [5] and in experiment [6].

Consider `CC#Cc1cc(C)nc(Nc2ccccc2)n1`, for which the AC50 in experiment [1] was 6.1 µM (active); in experiment [3] it was 8.68 µM (active); in experiment [5] it was 59.9 µM (active). The compound was called inactive in experiment [2], in experiment [4], in experiment [7], in experiment [6] and in [8].

As for `CCSC(=O)N(CC)C1CCCCC1`, the compound was classed as inactive in [1], in [3], in experiment [4], in [9] and in experiment [5].

In the case of `Cc1cc(O)ccc1Cl`, the compound was classed as inactive in experiment [1], in experiment [2], in experiment [3], in experiment [4], in experiment [5] and in [10]. For the same compound, the result in experiment [7], in experiment [6] and in experiment [8] was inactive.

Consider `CC(c1ccc(O)cc1)(c1ccc(O)cc1)c1ccc(O)cc1`, for which the AC50 is 23.9 µM (active) in [1]; 93.9 µM (active) in [2]; 68.9 µM (active) in experiment [3]; 75.2 µM (active) in [4]; 76.5 µM (active) in experiment [5]; 33.4 µM (active) in experiment [7]. For the same compound, the AC50 in experiment [6] was 62.8 µM (active). For the same compound, the compound was classed as inactive in experiment [10] and in experiment [8].

Take `CCOC(=O)C(O)(c1ccc(Cl)cc1)c1ccc(Cl)cc1`: the call in [1], in experiment [2], in experiment [4], in experiment [5], in experiment [10] and in experiment [8] was inactive. The AC50 in experiment [3] was 67.4 µM (active); in [7], 67.1 µM (active) and 17.8 µM (active); in experiment [6] it was 63.8 µM (active) and 32.9 µM (active); in experiment [8] it was 22 µM (active).

Consider `CCNc1nc(NC(C)C)nc(SC)n1`, for which the result in [1], in experiment [4], in experiment [9] and in experiment [5] was inactive.

For `Cc1cccc([N+](=O)[O-])c1`, the result in experiment [1], in experiment [2], in [3], in experiment [4], in experiment [5] and in experiment [10] was inactive. Besides, the result in experiment [7], in [6] and in experiment [8] was inactive.

Regarding `CCC(C)(CC)c1cc(NC(=O)c2c(OC)cccc2OC)on1`, the AC50 was 41.2 µM (active) in [1] and 2.8 µM (active) in [3]. The result in experiment [4], in [9] and in experiment [5] was inactive.

For the compound `Oc1c(Cl)c(Cl)c(Cl)c(Cl)c1Cl`, the concentration at half-maximal activity (AC50) in experiment [1] was 3.94 µM (active); in experiment [2], 6.71 µM (active); in experiment [3] it was 3.76 µM (active); in experiment [4] it was 6.77 µM (active); in experiment [5], 6.81 µM (active); in experiment [6] it was 8.58 µM (active) and 1.98 µM (active). Moreover, the outcome in [10], in experiment [7] and in experiment [8] was inactive.

Consider `CC1=C2C[C@H]3[C@@H](CC=C4C[C@@H](O)CC[C@@]43C)[C@@H]2CC[C@]12O[C@@H]1C[C@H](C)CN[C@H]1[C@H]2C`, for which the compound was called inactive in experiment [1], in experiment [2], in experiment [3], in experiment [4], in [5] and in [10]. For the same compound, the result in [7] and in [8] was inactive.

Take `C=CC(N)=O`: the compound was classed as inactive in [1], in experiment [2], in [3], in experiment [4], in [5] and in experiment [7]. For the same compound, the outcome in experiment [6] and in [8] was inactive.

For the compound `Nc1ccc(-c2ccc(N)cc2)cc1`, the call in [1], in [2], in experiment [3], in experiment [4], in experiment [5] and in experiment [7] was inactive. For the same compound, the result in experiment [6] and in experiment [8] was inactive.

Take `CCCCCCCCOC(=O)c1ccccc1C(=O)OCCCCCCCC`: the compound was classed as inactive in experiment [1], in [2], in [3], in experiment [4], in [5] and in experiment [10]. The outcome in experiment [7], in experiment [6] and in experiment [8] was inactive.

Turning to `c1cc2ccc3cccc4ccc(c1)c2c34`, the compound was classed as inactive in experiment [1], in experiment [2], in experiment [4], in experiment [5], in [10] and in [7]. Also, the outcome in experiment [6] and in experiment [8] was inactive. Besides, in [3], the AC50 was 10.7 µM (active).

In the case of `CN(C)c1nc(=O)n(C2CCCCC2)c(=O)n1C`, the outcome in [1], in [3], in experiment [4] and in experiment [5] was inactive.

For the compound `Cc1ccc(O)c(C)c1`, the compound was classed as inactive in [1], in experiment [2], in experiment [3], in [4], in experiment [5] and in [7]. The result in experiment [6] and in experiment [8] was inactive.

`Cc1ccccc1CO[C@@H]1C[C@@]2(C(C)C)CC[C@]1(C)O2`: the AC50 in [1] was 71.7 µM (active); in experiment [3] it was 14.9 µM (active). In addition, the result in [4] and in experiment [5] was inactive.

As for `O=C(N[C@H]1CN2CCC1CC2)c1cc2ccoc2cn1`, the call in experiment [1], in experiment [2], in experiment [3], in experiment [4], in [5] and in experiment [7] was inactive. Moreover, the result in experiment [6] and in experiment [8] was inactive.

The term AC50 denotes the concentration giving half of the maximal activity seen.

For the origin of these results see PubChem BioAssay (EPA / NIEHS).
